# HCV inh: qHTS Assay for Inhibitors of Hepatitis C Virus (HCV); 340,000 tested, 3.4% active; Potency, µM (highest dose often 41.8 µM), for inactives: at the top dose activity change, negative = inhibition, most hits filed as inhibitors; Huh7.5.1 HCVcc-Cre infection, luciferase reporter, 44 h
#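 Antiviral activity was scored by luciferase reporter output from cells infected with HCVcc-Cre (~0.5 moi) in presence of compound, 44 h infection period, cells seeded 1,000/well 4 h prior.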
# AmpC no deterg: qHTS Inhibitors of AmpC Beta-Lactamase (assay without detergent). Potency, µM (series often up to 57.1 µM), without a hit: at the highest dose activity change, negative = inhibition, actives largely listed as inhibitors. P00811. AmpC nitrocefin hydrolysis, absorbance 480 nm, 0.0001% Triton. 330,000 tested, 0.52% active;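 note: plate controls were no compound for no effect and no enzyme for full effect; nearly all actives have a fitted effect of over 20% in size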
# Target sequence (P00811 whole entry, looked up): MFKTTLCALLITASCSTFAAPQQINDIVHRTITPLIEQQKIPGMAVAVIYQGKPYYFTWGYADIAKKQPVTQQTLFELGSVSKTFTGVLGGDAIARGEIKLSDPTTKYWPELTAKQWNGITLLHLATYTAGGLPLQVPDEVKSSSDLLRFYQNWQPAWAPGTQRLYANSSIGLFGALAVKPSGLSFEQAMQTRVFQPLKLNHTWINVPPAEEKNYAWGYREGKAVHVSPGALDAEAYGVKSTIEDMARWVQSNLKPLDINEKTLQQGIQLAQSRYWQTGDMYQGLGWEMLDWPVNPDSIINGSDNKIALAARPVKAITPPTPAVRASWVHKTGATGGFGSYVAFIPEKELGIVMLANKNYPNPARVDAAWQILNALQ
#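 AmpC (5.3 nM in the dispensed reagent) in 20 mM phosphate pH 7.0 with 0.01% (detergent screen) or 0.0001% Triton X-100 was preincubated with compounds for 15 min at room temperature. Nitrocefin was then added from an 800 uM solution, and hydrolysis was followed at 480 nm.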
# Pf growth 96h: Primary qHTS for delayed death inhibitors of the malarial parasite plastid, 96 hour incubation; P. falciparum luciferase reporter growth, 96 h; Potency, µM (titrated, usually from 28.7 µM), inactives show at the top dose activity change, negative = inhibition, actives largely listed as inhibitors; 320,000 tested, 6.9% active; AID 504834, 2011
#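 Delayed-death screen, second-generation endpoint: infected erythrocytes, 2% hematocrit, 0.05% parasitemia final; 96 hours at 37 C, 5% CO2; luciferase detection reagent; luminescence decrease equals reduced growth.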
# AmpC inh detg: qHTS Inhibitors of AmpC Beta-Lactamase (assay with detergent); AmpC hydrolysis of nitrocefin, absorbance 480 nm, 0.01% Triton; P00811; Potency, µM (highest dose often 114 µM), for the others: at the top dose activity change, negative = inhibition, most hits filed as inhibitors; 370,000 tested, 0.041% active;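 note: 0% = no-compound wells and -100% = no-enzyme wells; nearly all actives have a fitted effect of over 25% in size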
#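 AmpC (5.3 nM in the dispensed reagent) in 20 mM phosphate pH 7.0 with 0.01% (detergent screen) or 0.0001% Triton X-100 was preincubated with compounds for 15 min at room temperature. Nitrocefin was then added from an 800 uM solution, and hydrolysis was followed at 480 nm.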
# Pf growth 48h: Primary qHTS for delayed death inhibitors of the malarial parasite plastid, 48 hour incubation; P. falciparum luciferase growth in erythrocytes, 48 h; 310,000 tested, 5.9% active; Potency, µM (doses to about 28.7 µM), without a hit: at the top dose activity change, negative = inhibition, hits mostly inhibitors
#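 Growth was read as firefly luciferase luminescence after a 48 h, 37 C, 5% CO2 exposure of compounds to reporter-bearing P. falciparum cultures (0.1% parasitemia, 2% hematocrit final) in Albumax-supplemented RPMI 1640.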
# AMA1-RON2 inh: qHTS for Inhibitors of AMA1-RON; Towards Development of Antimalarial Drug Lead: Primary Screen; Plasmodium falciparum AMA1 (3D7) - RON2 peptide interaction; AlphaScreen AMA1-biotinylated RON2 peptide binding; Potency, µM (titrated, usually from 58.2 µM), without a hit: at the top dose activity change, negative = inhibition, hits mostly inhibitors; 360,000 tested, 0.2% active; AID 720542, 2013;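 note: 0% = vehicle wells and -100% = peptide control; nearly all actives have a fitted effect of over 45% in size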
#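 AMA1 (3D7) with his tag at 25 nM final met compounds first, then biotinylated RON2 peptide at 25 nM; detection used donor plus acceptor beads, 10 µg/mL apiece, read by AlphaScreen after 30 min at room temperature.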
# The depositor's hits bear a star; i = inactive; u = inconclusive; x = no result given; [ ] = dose if it differs, or a comment. Hits are enriched below; roughly 11% of the tested compounds scored in any of these assays. Calls come from the whole dose curve; as a rule, active = well fitted curve in the direction sought with a large enough effect; inconclusive = small, poorly fitted or top-dose-only effect, or another doubt; inactive = no such curve, though single readings can be large; an effect the other way counts as inactive or inconclusive. Unless noted, % is set by controls: 0 for no effect and ±100 for the full control effect; potency is the fitted concentration of half-maximal effect.
SMILES,HCV inh,AmpC no deterg,Pf growth 96h,AmpC inh detg,Pf growth 48h,AMA1-RON2 inh
CC1CC(C)CN(C(=O)c2ccc3ccccc3c2)C1 (stereo not drawn),u,-7%,u,u,0.83µM*,-3%
CNc1c([N+](=O)[O-])cnn1-c1ccc(C)cc1,-11%,-11%,u,-3%,3.3µM*,-3%
O=C(CN1CCCC1)Nc1ccc(NC(=O)Nc2ccccc2Cl)cc1,u,16µM*,u,u,0%,-2%
Cc1cccc(Cl)c1OCCCCn1ccnc1,-18%,-14%,x,u,u,11%
COc1ccc(-c2cc(C(F)(F)F)nc(SCC(=O)NCCc3ccc(OC)c(OC)c3)n2)cc1,x,x,x,27%,x,x
Cc1cc(C)cc(C(=O)Nc2cccc(-c3nc4ncccc4o3)c2C)c1,x,x,x,19%,x,x
C(=N\Nc1nc2ccccc2[nH]1)/c1cccc2cccnc12,4µM*,-40%,1.7µM*,-7%,1.7µM*,-4%
CCN(Cc1ccccc1)S(=O)(=O)c1ccc(C(=O)N2CCN(c3nc4ccccc4s3)CC2)cc1,10µM*,-13%,-6%,-3%,0%,18%
O=C(CCCc1nc(-c2ccc(Cl)cc2)no1)NC1CCCCC1,7.1µM*,-14%,8%,-4%,11%,6%
COc1cccc(-c2cc(C(=O)NCCc3ccc(C)cc3)[nH]n2)c1,x,x,x,-6%,x,x
Cc1cccc(Cn2c(=O)n(Cc3ccc4c(c3)OCO4)c(=O)c3oc4ccccc4c32)c1,x,x,x,15%,x,x
Oc1c(CN2CCOCC2)cc(COCc2ccccc2)c2cccnc12,u,31%,31%,-6%,2.6µM*,u
COc1ccc(CNCCc2cccc(F)c2)c2ccccc12,x,-1%,13µM*,2%,u,x
COCCCNC(=O)c1ccc(OC)c(OC2CCN(C(C)C)CC2)c1,22µM*,-6%,u,-23%,-34%,22%
CC(C)[C@H](CO)N(Cc1cccc(F)c1)c1nc(Nc2cccc(Cl)c2)c2ncn(C(C)C)c2n1,u,-33%,u,0%,12µM*,-9%
Cc1cc(-c2nn(-c3ccccc3F)cc2CN2CCN(c3ccncc3)CC2)c(C)s1,u,89%,u,0%,4.1µM*,-6%
COc1ccc(CCNCc2ccccc2F)cc1OC,15%,-24%,u,2%,-10%,0%
Cc1ccc(C)c2[nH]c(=O)c(C(c3nnnn3Cc3ccccc3)N3CCc4ccccc4C3)cc12 (stereo not drawn),u,-23%,x,-3%,10µM*,-5%
CCC(C)(C)n1nnnc1C(c1cc2cccc(C)c2[nH]c1=O)N1CCN(C(=O)c2ccco2)CC1 (stereo not drawn),-10%,24%,58%,-12%,1.2µM*,-5%
Cc1cc(C)c2c(N)c(C(=O)c3ccc(Cl)cc3Cl)sc2n1,9%,-36%,35%,-13%,13µM*,2%
CCOc1cccc2sc(Nc3nc4ccc(NC(C)=O)cc4s3)nc12,4.5µM*,78%,u,-1%,u,27%
COc1ccc(C)cc1NC(=O)c1oc2ccc(S(=O)(=O)N3CCC4(CC3)OCCO4)cc2c1C,x,x,x,4%,x,x
FC(F)(F)c1cnc(/C=C/Nc2ccccc2Cl)c(Cl)c1,-16%,-11%,38%,-5%,17%,-8%
CCOC(=O)COc1ccc2c(C#N)c3ccccn3c2c1,-18%,-5%,15%,-5%,-10%,67%
Cc1ccc(S(=O)(=O)NCC2CCC(C(=O)NCCc3ccccc3)CC2)cc1 (stereo not drawn),x,x,x,23%,x,x
SMILES,HCV inh,AmpC no deterg,Pf growth 96h,AmpC inh detg,Pf growth 48h,AMA1-RON2 inh
CCOC(=O)c1cnc2ccc(C)cc2c1NCCO,-4%,-12%,u,u,13µM*,2%
CCCn1c(SCC(=O)N2c3ccccc3CCc3ccccc32)nc2c1c(=O)n(C)c(=O)n2C,u,3%,i,-1%,15µM*,0%
C=CC[C@H]1CC(Cc2ccccc2)=C[C@H](CC=C)N1,-23%,-17%,0.074µM*,-10%,0.23µM*,-4%
NCCCC(N)CC(=O)NCC1NC(=O)C(CO)NC(=O)C(N)CNC(=O)C(C2CCN=C(N)N2)NC(=O)/C(=C/NC(N)=O)NC1=O (stereo not drawn),x,x,-20%,x,1%,x
CCOC(=O)C1CCN(S(=O)(=O)c2ccc(OC)c(C(=O)N3CCCCCC3)c2)CC1,1%,73%,-5%,-11%,-4%,-8%
COc1ccccc1NS(=O)(=O)c1ccc2oc(SC)nc2c1,u,-1%,-18%,-1%,-8%,-12%
CCc1nn(CC(=O)NC2CC2)c(=O)c2cc3c(OC)cccc3n12,x,x,x,-6%,x,x
O=C(Nc1ccc(F)cc1)C1CCCN(c2ncnc3c2nc2n3CCCCC2)C1 (stereo not drawn),x,x,x,2%,x,x
COc1ccccc1NS(=O)(=O)c1ccc(N/N=C/c2ccccc2OCC(=O)O)c([N+](=O)[O-])c1,-2%,94%,u,1%,u,-18%
COc1ccc(S(=O)(=O)NCCc2csc(-c3ccc(F)cc3)n2)cc1,x,x,x,-2%,x,x
CC(C)c1ccc(CN(Cc2ccco2)c2cnc(S(C)(=O)=O)nc2C(=O)Nc2ccccc2)cc1,x,x,x,1%,x,x
CCOC(=O)c1cnc2c(ccc3ccccc32)c1NCCO,11µM*,1%,u,-1%,14%,14%
Cc1cccc(C)c1NC(=S)NCCc1ccc(O)c(O)c1,u,-26%,-20%,2%,10µM*,2%
Fc1ccccc1N1CCN(c2nccn3nc(-c4ccc(Br)cc4)cc23)CC1,x,x,x,17%,x,x
CCc1ccc(OCC(=O)O/N=C(\N)c2ccncc2)c(Br)c1,u,1%,7.4µM*,2%,179%,2%
COc1cc2ccccc2cc1C(=O)Nc1cccc(-c2nc3cc(C)c(C)cc3o2)c1,x,x,x,5%,x,x
Fc1ccc(/C=N/Nc2nc3ccccc3[nH]2)cc1F,u,-17%,0.52µM*,3%,0.66µM*,56%

# Screens (PubChem BioAssay)
